Measured values published in PubChem BioAssay AID449762 (Southern Research Specialized Biocontainment Screening …, 2010).
The whole screen tested about 330,000 compounds, of which about 1,900 (0.58%) were called active. Roughly 4% stayed inconclusive and do not appear here. Cut-off read from the data, not from the text of the source: inconclusive = inhibition above about 70% without an active follow-up result; inactive = below that. A selection follows. Potency and affinity values are given separately.

Experiment: M. tuberculosis growth inhibition, HTS (AID 449762);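 note: bacterial growth assessed after seven days of incubation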
Details: M. tuberculosis H37Rv growth inhibition, 7H9 media; at 25 µM; hits give high values

| Compound | inhibition |
| --- | --- |
| CN(C)Cc1nc2ccccc2c(=O)n1CC#N | -2.77% (inactive) |
| N#CCn1c(Cc2ccccc2)nc2ccccc2c1=O | -1.48% (inactive) |
| CCOCCc1nnc(NC(=O)CS(=O)(=O)c2ccc(C)cc2)s1 | -7.28% (inactive) |
| COc1ccccc1CN1CCC(n2nccc2NC(=O)CCCc2ccccc2)CC1 | 3.32% (inactive) |
| CCOC(=O)C1=C(CSc2nc3c(cc2C#N)CN(C)CC3)OC(N)=C(C#N)C1c1ccc(Cl)cc1 (stereo not drawn) | -0.9% (inactive) |
| COc1ccc(C(CC(=O)NCCCN2CCOCC2)NS(=O)(=O)c2ccc(C)cc2)cc1 (stereo not drawn) | -3.32% (inactive) |
| Cc1ccc(NC(=O)C2CCN(c3cnccn3)CC2)cc1 | -0.63% (inactive) |
| CCCc1ccc(NC(=O)C2CCCN(c3cnccn3)C2)cc1 (stereo not drawn) | 3.51% (inactive) |
| COc1ccc(NC(=O)C2CCCN2S(=O)(=O)c2ccc3c(c2)CCC(=O)N3)cc1 (stereo not drawn) | -21% (inactive) |
| CCCn1c(CCc2ccccc2)nnc1SCC(=O)N1CCCC1 | -5.53% (inactive) |
| C[C@]12CCC(=O)C=C1CC[C@@H]1C2[C@H](O)C[C@]2(C)C(=O)CCC12 (stereo partly drawn) | 2.16% (inactive) |
| Cc1cc(NC(=O)c2cc(-c3cccnc3)nc3c(C)c(C)ccc23)no1 | 2.95% (inactive) |
| Cc1nnc(NC(=O)c2cc(-c3ccncc3)nc3c(C)cccc23)s1 | 9.24% (inactive) |
| CCN(CC)S(=O)(=O)c1cccc(-c2n[nH]c(=S)n2CC(C)C)c1 | 4.49% (inactive) |
| COC(=O)N(NC(=O)C(O)(CCC(C)C)CCC(C)C)c1ccccc1 | 2.67% (inactive) |
| CCOC(OCC)P(=O)(C(C)C)C(C)C | -4.61% (inactive) |
| Cc1ccc(-c2nnc3c(C(F)(F)F)nc4ccccc4n23)cc1 | 0.23% (inactive) |
| Cc1cc(-c2cc(-c3ccc(Cl)cc3)on2)nc(NC2CCCC2)n1 | 31.4% (inactive) |
| CC(C)c1cc(-c2cc(-c3ccccc3)on2)nc(NC2CCCC2)n1 | 5.62% (inactive) |
| CCCCN(C)C(=O)CC(NS(=O)(=O)c1ccc(NC(C)=O)cc1)C(C)C (stereo not drawn) | 0.04% (inactive) |
| O=C(NCc1nnnn1-c1ccc(Cl)cc1)c1ccc(Br)o1 | -0.54% (inactive) |
| Cc1ccc(-n2nnnc2CNC(=O)c2ccc(Br)o2)cc1C | 11.2% (inactive) |
| O=C(O)C1C2C=CC(C2)C1C(=O)NCc1ccc(Cl)cc1Cl (stereo not drawn) | 7.08% (inactive) |
| Oc1ccccc1-c1cc(C(F)(F)F)nc(-c2ccccc2)n1 | 6.24% (inactive) |

| Compound | inhibition |
| --- | --- |
| Oc1ccccc1-c1cc(C(F)(F)C(F)F)nc(-c2ccccc2)n1 | 12.1% (inactive) |
| COc1ccc(C)cc1N/C(N)=N/c1nc(C)cc(C)n1 | 5.92% (inactive) |
| Cc1cc(C)nc(/N=C(\N)Nc2cc([N+](=O)[O-])ccc2C)n1 | 1.78% (inactive) |
| CC(=O)N/C(=C\c1ccccc1)C(=O)OCC(=O)NC(C)C12CC3CC(CC(C3)C1)C2 (stereo not drawn) | 10.4% (inactive) |
| O=C(CCC(=O)OCc1ccc([N+](=O)[O-])cc1)Nc1ccccc1Cl | -11.9% (inactive) |
| CC(C)(C)c1ccc(C(=O)NNC(=O)c2ccc(Cl)cc2)cc1 | -6.43% (inactive) |
| CC(C)(C)NC(=O)C(=O)NNC(=O)c1ccccc1 | -5.28% (inactive) |
| Cc1cc(C)c(S(=O)(=O)c2cc(F)ccc2C)c(Cl)n1 | 6.18% (inactive) |
| Cc1cc(/C([O-])=C(/C(=S)Nc2ccccc2)[n+]2ccccc2)c(C)n1-c1ccccc1 | 38.1% (inactive) |
| Cc1cc(/C([O-])=C(/C(=S)Nc2ccc(F)cc2)[n+]2ccccc2)c(C)n1-c1ccc(F)cc1 | -9.36% (inactive) |
| CC(CC(=O)N1CCN(S(=O)(=O)c2ccc(Cl)cc2)CC1)n1cncn1 (stereo not drawn) | 7.22% (inactive) |
| Cc1cc2nncn2c(Cc2ccccc2)n1 | -5.06% (inactive) |
| CCCNC(=O)c1onc(CSc2ccccc2)c1C(=O)NCCC | 3.78% (inactive) |
| CCc1cc2c(=O)n(CC(=O)NC3CCCCC3)cnc2s1 | -19.5% (inactive) |
| CCc1cc2c(=O)n(CC(C)C)cnc2s1 | 13.2% (inactive) |
| Cc1sc2ncn(CC(=O)N(CC(=O)NC3CCCC3)Cc3cccs3)c(=O)c2c1C | -6.3% (inactive) |
| O=C(CCc1nc(-c2ccccc2F)no1)NCCc1ccccc1Cl | -5.37% (inactive) |
| CC(=O)Oc1ccc(C(=O)Nc2cccc(C(=O)c3ccc(C)c(C)c3)c2)cc1 | 6.87% (inactive) |
| O=C(C[n+]1cccc(C(=O)N/N=C/c2ccc(Br)cc2)c1)c1ccccc1 | -3.73% (inactive) |
| O=C(N/N=C/c1ccc(O)cc1)c1cc[n+](Cc2ccccc2)cc1 | -5.45% (inactive) |
| Cn1c(=O)n(C)c2cc([N+](=O)[O-])c(N3CCN(S(=O)(=O)c4ccc(C(C)(C)C)cc4)CC3)cc21 | -9.94% (inactive) |
| CCN1CCN(c2oc(COc3ccc(Cl)cc3)nc2C#N)CC1 | 8.42% (inactive) |
| Cc1ccc(OCc2nc(C#N)c(N3CCN(Cc4ccccc4)CC3)o2)cc1 | -9.38% (inactive) |
| CCCc1nc2oc3c(NCc4ccccn4)ncnc3c2c2c1COC(C)(C)C2 | -3.19% (inactive) |

| Compound | inhibition |
| --- | --- |
| CCOc1ccc(N2CC(C(=O)N3CCCCCC3)CC2=O)cc1 (stereo not drawn) | -1.61% (inactive) |
| COc1ccc(NC(=O)CSc2nnc3ccc(-c4ccccn4)nn23)c(OC)c1 | -1.07% (inactive) |
| CC(C)(CO)NCc1ccccc1OCC(=O)Nc1ccccc1 | -10.3% (inactive) |
| CNCc1ccccc1OCC(=O)Nc1ccccc1 | -16.8% (inactive) |
| CCc1cc2c(SCC(=O)c3cccs3)ncnc2s1 | -6.51% (inactive) |
| CCNCC(=O)N1c2ccccc2CCc2ccc(NC(=O)OCC)cc21 | 8.22% (inactive) |
| CCNCC(=O)N1c2ccccc2CCc2ccc(NC(C)=O)cc21 | -1.99% (inactive) |
| Cc1ccc(Oc2ccc(Oc3ccc(C)cc3)nn2)cc1 | 1.77% (inactive) |
| O=C(CN1CCN(S(=O)(=O)c2ccccc2)CC1)N1CCCCC1 | -3.13% (inactive) |
| CN(C)CCCn1c(NCc2ccc3c(c2)OCO3)nc2ccccc21 | -3.55% (inactive) |
| CCCn1c(NCc2ccc3c(c2)OCO3)nc2ccccc21 | 13.3% (inactive) |
| CNC(=O)c1c(NC(=O)c2ccco2)sc2c1CCC2 | 8.18% (inactive) |
| O=C(CCNS(=O)(=O)c1ccccc1)NNC(=O)COc1ccccc1F | 0.68% (inactive) |
| CCCOC(=O)c1cccc(NC(=O)COc2ccc([N+](=O)[O-])cc2)c1 | 66.4% (inactive) |
| CC(=O)C(C)Oc1ccc(Cc2ncc(C(F)(F)F)cc2Cl)cc1 (stereo not drawn) | 10.2% (inactive) |
| NC(=O)COc1ccc(Cc2ncc(C(F)(F)F)cc2Cl)cc1 | 5.51% (inactive) |
| C=CCn1c(SCC(=O)c2c(N)n(C)c(=O)n(C)c2=O)nnc1-c1ccoc1C | 2.92% (inactive) |
| CC(Sc1nnc(-c2cccnc2)n1N)C(=O)N1CCOCC1 (stereo not drawn) | -0.03% (inactive) |
| COc1cc(C(=O)NCCC(=O)NCCN2CCCCCC2)cc(OC)c1OC | -5.5% (inactive) |
| COC(=O)COc1ccc(S(=O)(=O)NCCC2=CCCCC2)cc1 | 59.1% (inactive) |
| CCCNS(=O)(=O)c1ccc(OCC(=O)NCCC2=CCCCC2)cc1 | -5.92% (inactive) |
| CC1CC(NS(=O)(=O)c2cc3c4c(c2)CCN4C(=O)CC3)CC(C)(C)C1 (stereo not drawn) | 12.2% (inactive) |
| Cc1ccc(-n2cc(-c3ccccc3)c3c(=O)[nH]cnc32)cc1 | 8.81% (inactive) |
| O=c1[nH]cnc2c1c(-c1ccccc1)cn2-c1ccccc1 | 5.31% (inactive) |

| Compound | inhibition |
| --- | --- |
| COc1ccc(CCNC(=O)c2[nH]c(C)c(C(C)=O)c2C)cc1OC | -6.23% (inactive) |
| O=C(/C=C/c1ccco1)Nc1ccc(-c2nc3ccccc3[nH]2)cc1 | -5.99% (inactive) |
| Cc1ccc(-c2nc3ccccc3[nH]2)cc1NC(=O)/C=C/c1ccco1 | 7.41% (inactive) |
| COC(=O)c1nnn(-c2nonc2N)c1CSc1ccccn1 | -4.14% (inactive) |
| Cc1ccc(NC(=O)c2ccccc2SCC(=O)N2CCCC2)cc1S(=O)(=O)N(C)C | -1.08% (inactive) |
| COc1cccc(N(C(=O)Cn2nnc(-c3ccc(C)cc3)n2)C(C(=O)NC(C)(C)C)c2c[nH]c3ccccc23)c1 (stereo not drawn) | -12.2% (inactive) |
| CC(C)(C)NC(=O)C(c1c[nH]c2ccccc12)N(C(=O)Cn1nnc(-c2ccc(Cl)cc2)n1)c1ccccc1F (stereo not drawn) | 2.56% (inactive) |
| Cc1cc([N+](=O)[O-])nn1CC(=O)Nc1cnc2ccccc2c1 | -3.67% (inactive) |
| Cc1ccc(CCNC(=O)c2nn(C)c3c2CS(=O)(=O)c2ccccc2-3)cc1 | 3.98% (inactive) |
| CCOC(=O)C1CCN(C(=S)NC(=O)c2cccs2)CC1 | 0.89% (inactive) |
| O=C(NC(=S)N1CCCCC1)c1cccs1 | 4.84% (inactive) |
| Cn1c(-c2ccsc2)c(-c2cccs2)c2cc(-c3ccc4cc[nH]c4c3)ccc21 | -1.89% (inactive) |
| Cc1ccc(NC(=O)C(c2ccccc2)N2CCN(C(=O)c3ccco3)CC2)cc1Cl (stereo not drawn) | -11.9% (inactive) |
| Cc1nn(-c2nc3ccccc3[nH]2)c(=O)c2ccccc12 | 5.73% (inactive) |
| Cc1nn(-c2nc3ccccc3s2)c(N)c1-c1ccc(Cl)cc1 | 1.29% (inactive) |
| Cc1cc(C)nc(NS(=O)(=O)c2ccc(NS(=O)(=O)c3ccccc3)cc2)n1 | -6.64% (inactive) |
| CC1(C)Cc2c(sc3c2C(=O)N(c2ccccc2)C2=NCCCN23)CO1 | 1.18% (inactive) |
| CCOC(=O)c1csc(NC(C)=O)n1 | 0.4% (inactive) |
| CCCC(=O)Nc1nc(C(=O)OCC)cs1 | 2.98% (inactive) |
| O=C(c1ccc(Cl)cc1)C1CCCN(Cc2cccc3cccnc23)C1 (stereo not drawn) | 9.96% (inactive) |
| O=C(CCCOc1ccc(Cl)cc1)Nc1cccc(C(=O)O)c1 | 7.01% (inactive) |
